PubChem BioAssay (EPA / NIEHS)
“And” between values parts separate entries of the source, which are not always exact repeats. Equal entries are not always repeated. Some compounds were tested as several samples or in several runs, with calls that do not always agree. The source made the active and inactive calls. Rule for the calls: active = hit-call score of the fitted dose curve at least 0.9, where 1 is the maximum; inactive = score below 0.9.

assay: ATG_BRE_CIS: Attagene CIS-FACTORIAL HepG2 Assay for human Bone Morphogenetic Protein (BMP) Response Element (BRE) (AID 2282933); conditions: HepG2 BMP response element reporter, Attagene transcription factor profiling; actives raise or lower the signal
How it was run: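 After a 24 h chemical treatment, transiently transfected HepG2 cells were lysed for RNA; reporter transcripts were quantified by fluorescent RT-PCR and capillary electrophoresis, normalised to DMSO.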

| Structure (SMILES) | outcome | AC50 |
| --- | --- | --- |
| C[C@]12CCC(=O)C=C1CC[C@@H]1[C@@H]2CC[C@]2(C)C(=O)CC[C@@H]12 | inactive | – |
| O=S(=O)(O)C(F)(F)C(F)(F)C(F)(F)C(F)(F)C(F)(F)C(F)(F)F | inactive | – |
| CCOP(=S)(OCC)SCSC(C)(C)C | inactive | – |
| O=C(NC(=O)c1cc(F)c(F)cc1Cl)Nc1cc(F)ccc1N1CCC(C(=O)O)CC1 | inactive | – |
| CC(c1ccc(O)cc1)(c1ccc(O)cc1)c1ccc(O)cc1 | – | 18.3 µM (active) |
| ClC1=C(Cl)[C@]2(Cl)[C@@H]3[C@@H](Cl)[C@H]4O[C@H]4[C@@H]3C1(Cl)C2(Cl)Cl | inactive | – |
| Cc1ccccc1[N+](=O)[O-] | inactive | – |
| ClC1=C(Cl)[C@]2(Cl)[C@@H]3[C@H]4C[C@H]([C@@H]5O[C@H]45)[C@@H]3[C@@]1(Cl)C2(Cl)Cl | inactive | – |
| Oc1c(Cl)c(Cl)c(Cl)c(Cl)c1Cl | – | 13.6 µM (active) and 18.2 µM (active) and 31.3 µM (active) |
| CCCCCCCCCc1ccc(O)cc1 | inactive | 55.7 µM (active) |
| O=S(=O)(O)C(F)(F)C(F)(F)C(F)(F)C(F)(F)F | inactive | – |
| Cc1cc(-c2ccc(N)c(C)c2)ccc1N | inactive | – |
| CC#Cc1cc(C)nc(Nc2ccccc2)n1 | inactive | – |
| O=C(O)C(F)(F)C(F)(F)C(F)(F)C(F)(F)C(F)(F)C(F)(F)C(F)(F)C(F)(F)F | inactive | 248 µM (active) |
| O=C(O)C(F)(F)C(F)(F)C(F)(F)C(F)(F)C(F)(F)C(F)(F)C(F)(F)C(F)(F)C(F)(F)F | inactive | – |
| CCCCCCCCCC[N+](C)(C)CCCCCCCCCC | inactive | – |
